Consider nine compounds from PubChem BioAssay (NCI).

Among the test systems are MOLT-4 leukemia; SR leukemia; RPMI-8226 leukemia; OVCAR-8 ovarian; OVCAR-5 ovarian; OVCAR-4 ovarian; SK-OV-3 ovarian; IGROV1 ovarian; OVCAR-3 ovarian; HS 578T breast; NCI/ADR-RES ovarian; T-47D breast; BT-549 breast; SW-620 colon; MCF7 breast; HCC-2998 colon; KM12 colon; MDA-MB-435 melanoma; HCT-116 colon.
Test in all cases: NCI-60 one-dose screen, 48 h (100 = growth as untreated, 0 = no growth, -100 = all killed)
Holding throughout (details): 10 µM unless noted

Compounds without any hit were thinned out: in the full panel of roughly 83,000, 20% have a hit.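 Single-dose data. Exposure time 48 hours. Values below 10 considered active.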 Unmarked numbers belong to inactive results. Active and inactive are the calls of the source.

Consider `Cn1cc(-c2csc(-c3cn(CCCCN4CCCCC4)c4ccccc34)n2)c2cccnc21`, for which the growth with MOLT-4 leukemia was -55% (active); in the assay with SR leukemia it was -49.5% (active); in the assay with RPMI-8226 leukemia it was -31.1% (active); with OVCAR-8 ovarian, -58.8% (active); in the assay on OVCAR-5 ovarian, 96.8%; with OVCAR-4 ovarian it was 82.3%. Besides, the growth is 87.6% with SK-OV-3 ovarian; 70.6% in the assay with IGROV1 ovarian; -75.2% (active) in the assay with OVCAR-3 ovarian; 61% with HS 578T breast; -17.4% (active) in the assay on NCI/ADR-RES ovarian; 88.4% in the assay on T-47D breast. In addition, the growth is 69.2% with BT-549 breast; -65.2% (active) with SW-620 colon; -65.9% (active) with MCF7 breast; 87.2% in the assay on HCC-2998 colon; 0.281% (active) in the assay with KM12 colon.
Regarding `CC(=O)OC1CCC2C3CCC4=C/C(=N/OC(=O)c5ccc(N(CCCl)CCCl)cc5)CCC4(C)C3CC(C)C12` (configuration not stated), the growth was 57.7% in the assay with MOLT-4 leukemia; -7.87% (active) in the assay on SR leukemia; 70.8% in the assay with RPMI-8226 leukemia; 54.5% in the assay with OVCAR-8 ovarian; 101% in the assay with OVCAR-5 ovarian; 72% in the assay with OVCAR-4 ovarian. In addition, the growth was 114% in the assay on SK-OV-3 ovarian; -59.1% (active) in the assay on IGROV1 ovarian; 59.7% with OVCAR-3 ovarian; 26.3% with HS 578T breast; -13.2% (active) in the assay with NCI/ADR-RES ovarian; 43.8% with T-47D breast. In addition, the growth was 110% in the assay on BT-549 breast; 78.3% in the assay on MDA-MB-435 melanoma; 99.3% in the assay with MCF7 breast; 54.6% in the assay on HCT-116 colon; 98.6% in the assay with HCC-2998 colon; 73.6% in the assay with KM12 colon.
For `CC(=O)OC1C(OC/C2=C/C3[C@@H](C(C)C)CC=C(C)[C@@H]3CC(OC(=O)/C=C/c3cn(C)cn3)[C@]3(C)C=C[C@@]2(O)O3)OCC(O)C1O` (some centres not stated), the growth in the assay on MOLT-4 leukemia was 35.8%; with SR leukemia it was 24.8%; in the assay with RPMI-8226 leukemia, 4.84% (active); with OVCAR-8 ovarian it was 32.7%; with OVCAR-5 ovarian, 49.4%; in the assay on OVCAR-4 ovarian, 43%. Moreover, the growth is 11.9% in the assay with SK-OV-3 ovarian; 33.6% in the assay with IGROV1 ovarian; 15.3% in the assay with OVCAR-3 ovarian; 21.8% in the assay on HS 578T breast; 80.8% with NCI/ADR-RES ovarian; 23% with T-47D breast. Besides, the growth is -14.3% (active) in the assay on BT-549 breast, -52.3% (active) in the assay on MDA-MB-435 melanoma, 13.5% in the assay on MCF7 breast and -44.1% (active) in the assay with HCC-2998 colon.
With `CC(=O)C(c1c(O)c2ccccc2oc1=O)c1cc(=O)oc2c1ccc1ccccc12` (configuration not stated), the growth is 90.2% in the assay on MOLT-4 leukemia; 92.5% with SR leukemia; 94% in the assay on RPMI-8226 leukemia; 99.4% in the assay with OVCAR-8 ovarian; 99.4% with OVCAR-5 ovarian; 101% in the assay on OVCAR-4 ovarian. Further, the growth in the assay on SK-OV-3 ovarian was 94.6%; with IGROV1 ovarian, 106%; with OVCAR-3 ovarian, 110%; in the assay with HS 578T breast it was 91.5%; in the assay with NCI/ADR-RES ovarian, 99.6%; with T-47D breast, 84.3%. For the same compound, the growth with BT-549 breast is 87.9%; with MDA-MB-435 melanoma it was 103%; in the assay on MCF7 breast it was 91.3%; in the assay on HCT-116 colon, 92.3%; in the assay with HCC-2998 colon, 104%; in the assay with KM12 colon, 109%.
As to `COc1cc(/C=C/[N+](=O)[O-])c([N+](=O)[O-])cc1OC`, the growth was 7.83% (active) with MOLT-4 leukemia; 12.6% in the assay with SR leukemia; 4.37% (active) in the assay with RPMI-8226 leukemia; 17% in the assay with OVCAR-8 ovarian; -3.45% (active) with OVCAR-5 ovarian; 6.43% (active) with OVCAR-4 ovarian. Further, the growth in the assay on SK-OV-3 ovarian was 103%; in the assay with IGROV1 ovarian it was -15.6% (active); in the assay on OVCAR-3 ovarian, -91.7% (active); in the assay with HS 578T breast it was 11.8%; in the assay with NCI/ADR-RES ovarian it was 13.5%; in the assay on T-47D breast, 16.5%. Also, the growth in the assay with BT-549 breast is 87.3%; in the assay on SW-620 colon it was -57.3% (active); in the assay with MCF7 breast it was 8.83% (active); in the assay with HCT-116 colon, -62.4% (active); in the assay on HCC-2998 colon, 86.3%.
For `O=C(Nc1ccc(O)cc1)C(Cl)(Cl)Cl`, the growth with MOLT-4 leukemia was 104%; with SR leukemia, 96.6%; with RPMI-8226 leukemia, 112%; with OVCAR-8 ovarian, 97.1%; in the assay with OVCAR-5 ovarian, 102%; with OVCAR-4 ovarian, 105%. Besides, the growth with SK-OV-3 ovarian was 98.2%; in the assay with IGROV1 ovarian, 100%; in the assay on OVCAR-3 ovarian, 124%; in the assay with HS 578T breast, 112%; in the assay with NCI/ADR-RES ovarian, 99.4%; in the assay with T-47D breast, 89.5%. In addition, the growth is 91.2% in the assay with BT-549 breast; 103% in the assay on MDA-MB-435 melanoma; 99.1% in the assay on MCF7 breast; 103% in the assay with HCT-116 colon; 103% in the assay with KM12 colon.
As for `CC12CCC(O)CC1=CCC1C2CCC2(C)C(O)CCC12` (configuration not stated), the growth with MOLT-4 leukemia is 114%; in the assay on SR leukemia, 106%; in the assay with RPMI-8226 leukemia, 94.6%; in the assay on OVCAR-8 ovarian, 112%; in the assay with OVCAR-5 ovarian it was 97.3%; with OVCAR-4 ovarian, 110%. In addition, the growth was 118% in the assay with SK-OV-3 ovarian; 113% with IGROV1 ovarian; 104% in the assay with OVCAR-3 ovarian; 105% in the assay with HS 578T breast; 110% in the assay with NCI/ADR-RES ovarian; 99.4% in the assay with T-47D breast. Further, the growth in the assay on MDA-MB-435 melanoma was 104%; with SW-620 colon, 105%; in the assay on MCF7 breast, 116%; in the assay with HCT-116 colon it was 104%; with HCC-2998 colon, 109%; with KM12 colon it was 105%.
Take `COC(=O)N[C@H]1CCc2c(Br)c(OC)c(OC)c(OC)c2-c2ccc(SC)c(=O)cc21`: the growth was 3.15% (active) with MOLT-4 leukemia; -9.73% (active) with SR leukemia; -3.46% (active) in the assay on RPMI-8226 leukemia; 14.8% with OVCAR-8 ovarian; 35.9% with OVCAR-5 ovarian; 24.7% with OVCAR-4 ovarian. The growth was 33.1% with SK-OV-3 ovarian; 9.6% (active) in the assay on IGROV1 ovarian; -40.5% (active) in the assay on OVCAR-3 ovarian; 1.22% (active) in the assay on HS 578T breast; 7.33% (active) in the assay on NCI/ADR-RES ovarian; 50.5% in the assay with T-47D breast. The growth is 17.1% with BT-549 breast; 17.5% in the assay with SW-620 colon; 12.8% with MCF7 breast; 3.67% (active) in the assay with HCT-116 colon; 17.2% with HCC-2998 colon; -4.65% (active) in the assay with KM12 colon.
For `C[C@]12CCc3sc(NCCc4ccccc4)nc3C1=CC[C@@H]1[C@@H]2CC[C@]2(C)C(=O)CC[C@@H]12`, the growth is 4.71% (active) in the assay with MOLT-4 leukemia; 0.916% (active) with SR leukemia; -5.28% (active) with RPMI-8226 leukemia; 72.1% with OVCAR-8 ovarian; 100% in the assay on OVCAR-5 ovarian; 74.2% with OVCAR-4 ovarian. For the same compound, the growth is 112% in the assay with SK-OV-3 ovarian; 88% in the assay on IGROV1 ovarian; 6.41% (active) with OVCAR-3 ovarian; 75.5% with HS 578T breast; 70.2% in the assay with NCI/ADR-RES ovarian; 75.2% in the assay on T-47D breast. Also, the growth was 60.4% with BT-549 breast; 35.3% in the assay on SW-620 colon; 20.4% in the assay on MCF7 breast; 21.2% in the assay on HCT-116 colon; 106% in the assay with HCC-2998 colon; 74.7% in the assay on KM12 colon.
